# About 14,000 (4.5%) of roughly 310,000 compounds showed an effect of 50% or more. The effect is printed as a negative number. Many of the other results were omitted from the sample, so strong results are more common in it than they were.
# Molecular target: human ether-à-go-go-related gene (hERG) potassium channel (human, UniProt Q12809)
# Assay: primary screen, population patch clamp on CHO cells stably expressing hERG; higher = less effect of the substance
# 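Note: peak tail current of the secondary pulse compared with the same well before compound.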
# Sequence of human ether-à-go-go-related gene (hERG) potassium channel (Q12809 whole entry, looked up): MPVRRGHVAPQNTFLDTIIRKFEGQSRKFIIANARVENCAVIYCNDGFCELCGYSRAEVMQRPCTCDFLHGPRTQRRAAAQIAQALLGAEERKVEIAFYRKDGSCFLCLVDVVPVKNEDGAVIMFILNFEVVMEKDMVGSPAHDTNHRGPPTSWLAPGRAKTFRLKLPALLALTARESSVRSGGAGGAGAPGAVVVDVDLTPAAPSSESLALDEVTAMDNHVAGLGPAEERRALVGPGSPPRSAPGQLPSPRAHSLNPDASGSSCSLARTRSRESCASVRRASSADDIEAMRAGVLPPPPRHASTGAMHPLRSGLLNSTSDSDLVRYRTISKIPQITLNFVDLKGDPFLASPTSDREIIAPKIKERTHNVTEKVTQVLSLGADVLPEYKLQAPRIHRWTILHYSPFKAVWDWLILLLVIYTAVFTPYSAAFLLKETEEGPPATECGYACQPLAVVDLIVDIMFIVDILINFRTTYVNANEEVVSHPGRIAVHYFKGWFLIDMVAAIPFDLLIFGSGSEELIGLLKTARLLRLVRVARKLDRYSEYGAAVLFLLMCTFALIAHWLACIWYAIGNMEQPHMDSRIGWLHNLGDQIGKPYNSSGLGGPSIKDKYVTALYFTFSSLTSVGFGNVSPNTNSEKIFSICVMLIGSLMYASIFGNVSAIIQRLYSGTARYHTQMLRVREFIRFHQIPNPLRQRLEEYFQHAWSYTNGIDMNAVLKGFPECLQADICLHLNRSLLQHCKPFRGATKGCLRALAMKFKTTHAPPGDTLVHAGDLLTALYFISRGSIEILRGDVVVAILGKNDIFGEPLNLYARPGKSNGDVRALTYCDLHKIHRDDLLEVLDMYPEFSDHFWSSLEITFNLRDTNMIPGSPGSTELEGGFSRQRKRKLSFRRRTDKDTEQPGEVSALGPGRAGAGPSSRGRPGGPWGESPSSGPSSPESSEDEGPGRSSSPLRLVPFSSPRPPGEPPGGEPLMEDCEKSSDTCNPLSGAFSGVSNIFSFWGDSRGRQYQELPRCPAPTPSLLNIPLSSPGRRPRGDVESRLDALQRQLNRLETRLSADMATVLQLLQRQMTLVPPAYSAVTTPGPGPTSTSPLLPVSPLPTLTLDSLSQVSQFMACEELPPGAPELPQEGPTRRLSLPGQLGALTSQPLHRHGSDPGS
row,Compound,"hERG current change (%, negative = inhibition) at 10uM [%]"
1,O=C(N/N=C/c1ccco1)C1CCCC1,22.1
2,CC(O)CNc1nc2c(c(=O)n(C)c(=O)n2C)n1Cc1cccc(C(F)(F)F)c1 (stereo not drawn),-12.9
3,Cc1cccc(N2CCN(C(=O)CN(C)S(=O)(=O)c3ccc4c(c3)CCC(=O)N4)CC2)c1C,-60.5
4,Cn1c(Cn2nnc3ccccc32)nnc1SCC(=O)N1c2ccccc2CCc2ccccc21,-23.6
5,COc1cccc2c(=O)cc(C)n(CC(=O)Nc3ccc(C)c(C)c3)c12,-5.88
6,CCOC(=O)c1[nH]c2ccc(Br)cc2c1NC(=O)CCN1CCOCC1,2.43
7,CCn1c(=O)cc(OCC(=O)N2CCN(c3cccc(C(F)(F)F)c3)CC2)c2ccccc21,-48.2
8,Cc1cc(Cl)c(OCCCCN2CCOCC2)c(Br)c1,-30.2
9,Cc1cc(Br)ccc1NC(=O)c1ccc(-n2cncn2)c([N+](=O)[O-])c1,12.3
10,CC(CNCc1ccc2c(c1)OCO2)NCc1ccc2c(c1)OCO2 (stereo not drawn),-54.5
11,O=C(O)c1ccccc1C(=O)NCC(O)COc1ccc(Cl)cc1 (stereo not drawn),2.34
12,COc1ccc(CCC(=O)NCCS(=O)(=O)N2CCN(c3ccccc3OC)CC2)cc1,-8.87
13,COc1cc(C(=O)N/N=C(\C)Cc2ccccc2)cc(OC)c1OC,9.1
14,COc1ccc(C)cc1NC(=O)CN1CCN(C/C=C/c2ccccc2)CC1,-78.3
15,C#CCSc1nc(-c2ccccc2)cc(C(F)(F)F)c1C#N,7.12
16,Cc1sc2ncnc(N3CCC(C(=O)NNC(=O)COc4ccccc4Cl)CC3)c2c1C,-38.6
17,O=C(c1ccncc1)N1CCN(C(=O)c2cccs2)CC1,6.46
18,C=CCn1c(SCC(=O)O)nnc1-c1cccs1,0.617
19,Cc1c(C(=O)N2CCN(C(=O)c3ccco3)CC2)oc2c(Cl)cccc12,-34.3
20,COc1cc(NC(=O)CN2CCN(S(=O)(=O)c3ccc(C(C)C)cc3)CC2)cc(OC)c1,-11.5
21,O=C(N/C(=C\c1ccc([N+](=O)[O-])cc1)C(=O)N1CCCCC1)c1ccco1,-70.3

row,Compound,"hERG current change (%, negative = inhibition) at 10uM [%]"
1,Cc1ccc(OCC(=O)N2CCN(c3ccc([N+](=O)[O-])c(N4CCOCC4)c3)CC2)cc1,-71.4
2,CNC(=O)Oc1ccc2c(c1)C(=O)c1ccccc1CO2,6.76
3,COc1ccc(CCn2c(=N)c(C(=O)NCC3CCCO3)cc3c(=O)n4ccccc4nc32)cc1 (stereo not drawn),-77.9
4,O=C(Nc1ncn[nH]1)c1cc(S(=O)(=O)Nc2cccc(C(F)(F)F)c2)ccc1Cl,17.8
5,Cc1oc2c(c(=O)c1C)C(=O)CC(c1ccccc1)C2 (stereo not drawn),-23.7
6,Cc1ccc(C2C(N)C(=O)N2c2ccc(C)cc2)cc1 (stereo not drawn),-5.54
7,CC1=C(C(=O)Nc2ccccc2)C(c2ccc(C)o2)n2c(s/c(=C/c3ccccc3)c2=O)=N1 (stereo not drawn),18.1
8,Cn1c(=O)c2c(nc(OCc3cccnc3)n2Cc2c(F)cccc2Cl)n(C)c1=O,1.03
9,CN(CC(=O)NCc1ccncc1)S(=O)(=O)c1ccc(F)cc1,-0.77
10,CC1(C)CC(NC(=O)Nc2ccc([N+](=O)[O-])cc2)CC(C)(C)N1,9.76
11,CCOC(=O)N1CCN(S(=O)(=O)c2c(C)cc(C)cc2C)CC1,-5.61
12,Cc1cccc(C)c1OP(N)(=O)Oc1c(C)cccc1C,11
13,c1ccc(Cc2noc(CN3CCN(CCOc4ccccc4)CC3)n2)cc1,-40.9
14,CCN(c1ccc(NC(=O)CSCc2c(C)noc2C)cc1)C(C)C,-7.72
15,OCC1(CCOc2ccccc2)CCN(CCCn2cccn2)CC1,-73.1
16,CC(=O)N1CCN(c2ccc(NC(=O)c3ccc4c(c3)OCCO4)cc2Cl)CC1,-64.7
17,CC(=O)NCCc1nc2ccccc2n1Cc1ccccc1,1.05
18,O=C(NCc1ccccc1)N1CCN(c2ccccc2F)CC1,1.22
19,Fc1cccc(Cc2noc(CN3CCC(c4ccncc4)CC3)n2)c1,-21.4
20,CCSC(C)CC1C/C(=N/O)c2c(CC)noc2C1 (stereo not drawn),-24.2
21,CN1[C@@H]2CC[C@H]1CC(OC(=O)c1c[nH]c3ccccc13)C2.Cl (stereo partly drawn),-48.1

row,Compound,"hERG current change (%, negative = inhibition) at 10uM [%]"
1,COc1ccc(NC(=O)[C@@H]2CC=C[C@@H]3CCN(Cc4ccccc4)C(=O)[C@@H]32)cc1,-8.12
2,COc1ccc(-c2cc3ccccc3n2CC(O)CN2CCN(CCO)CC2)cc1 (stereo not drawn),-29.9
3,Cc1cc(C)cc(C(=O)NCC(=O)OCC(=O)c2cc(C)n(CC(F)(F)F)c2C)c1,1.83
4,Cc1ccc(OCC(=O)Nc2ccc3c(c2)nc(CCN2CCC(C)CC2)n3C)cc1,-70.6
5,Cl.N=c1n(CCN2CCCCC2)c2ccccc2n1CC(O)c1ccco1 (stereo not drawn),-55.2
6,COc1cc2c(C(=O)NCCCN3CCN(c4cccc(Cl)c4)CC3)cn(C)c(=O)c2cc1OC,-46
7,O=C(NCCc1ccccn1)c1ccc(OC2CCN(Cc3ccccn3)CC2)cc1,2.88
8,COCCn1c(SCC(=O)Nc2c(C)n(C)n(-c3ccccc3)c2=O)nnc1-c1ccncc1,5.95
9,CC(C)=CCCC(C)N(C=O)C(C)CCC=C(C)C (stereo not drawn),-1.01
10,COc1cccc(-n2c(C)c3c(OC)cccc(=O)c3c2C)c1,-11.8
11,COc1ccc(C2C(=O)N(C3CCCCC3)CC(=O)N2C2CCCCC2)cc1 (stereo not drawn),-51.7
12,CC(C)Nc1ccc(-n2nc3ccccc3[n+]2[O-])cc1,6.09
13,CCN(CC)CCN(C(=O)c1ccc2ccccc2c1)c1nc2ccc(F)cc2s1.Cl,-12.7
14,CCN1CCN(c2ccc(NC(=O)c3cc(S(=O)(=O)N4CCCC4)ccc3Cl)cc2)CC1,-27.7
15,Cn1nc([N+](=O)[O-])nc1Sc1cccc2cccnc12,13.9
16,CC1CCC(NC(=O)C2CCN(c3c4c(nc5ncnn35)CCC4)CC2)CC1 (stereo not drawn),-19.3
17,CCCCn1c(N)c(N(CC(C)C)C(=O)c2ccc(S(=O)(=O)N3CCCCCC3)cc2)c(=O)[nH]c1=O,9.58
18,Cl.O=C(c1ccco1)N1CCN(C(c2ccccc2Cl)c2nnnn2Cc2ccco2)CC1 (stereo not drawn),-65.1
19,COc1ccc(C2=NNC(c3ccco3)=Nc3ccc(F)cc32)cc1,-10.8
20,CN(C)/C=C\C(=C/C(=O)C(F)(F)F)Nc1ccccc1Oc1ccccc1,-24.4
21,CC(O)C(O)C(O)C(O)C1NCCS1 (stereo not drawn),6.81

row,Compound,"hERG current change (%, negative = inhibition) at 10uM [%]"
1,COc1cc(C(=S)N2CCOCC2)ccc1OC(=O)c1cc([N+](=O)[O-])cc([N+](=O)[O-])c1,0.943
2,COc1cc(/C=C(/NC(=O)c2ccccc2)C(=O)N2CCN(C)CC2)c([N+](=O)[O-])cc1OC,9.52
3,Cc1ccc(N2C(=O)c3cccc4c(C(=O)O)ccc(c34)C2=O)cc1,8.57
4,CCOc1ccc(C(=O)Nc2cc(-c3nc4ccccc4[nH]3)ccc2Cl)cc1[N+](=O)[O-],-29.1
5,O=C(Nc1nnc(-c2ccccc2Cl)s1)c1ccccc1F,10.9
6,CCN(CC)CCCNC(=O)c1c(O)c2ccccc2n(Cc2ccccc2)c1=O.Cl,-63.8
7,O=[N+]([O-])c1ccccc1S(=O)(=O)N1CCN(Cc2ccccc2)CC1,-34.6
8,C/C=C\C=C\C(=O)Nc1cccc(C2=NOC3(C2)C[C@@H](C(N)=O)N(C(=O)C(c2ccccc2)c2ccccc2)C3)c1 (stereo partly drawn),0.545
9,O=C(CN1CCN(Cc2ccc3c(c2)OCO3)CC1)c1c[nH]c2ccccc12,-63.5
10,Cc1ccc(C(=O)N2CCCC(N3CCN(c4cccc(C(F)(F)F)c4)CC3)C2)s1 (stereo not drawn),-51
11,COc1ccc(/C=N/n2cnnc2SCc2ccccc2)cc1,-2.99
12,CCOC(=O)N1CCN(CCC(=O)Nc2ccc(F)c(F)c2)CC1,0.204
13,COc1ccc(-c2nc3ccccc3n2OCC(=O)O)cc1,18.5
14,Cc1cc(-c2n[nH]c(=S)n2/N=C/c2ccco2)n[nH]1,7.99
15,CC1CN(c2ccc([N+](=O)[O-])cc2F)CCN1C(=O)c1ccco1 (stereo not drawn),-62
16,O=C(c1cc(=O)[nH]c2ccc(Br)cc12)N1CCC2(CC1)OCCO2,12.6
17,O=C(NCCS(=O)(=O)N1CCN(c2ccc(F)cc2)CC1)C12CC3CC(CC(C3)C1)C2,-10.5
18,COc1ccccc1C1SCCN1C(=O)c1ccc([N+](=O)[O-])cc1 (stereo not drawn),-38.7
19,CCCN(CCC)Cc1c(C(=O)N/N=C/c2ccncc2)nnn1-c1nonc1N,-64.1
20,CSc1cccc(NC(=S)N(CCN(C)C)C(C)c2ccncc2)c1 (stereo not drawn),-50.6
21,COc1ccc(C2=NN(C(=O)COC(=O)c3ccc(NC(=O)CC#N)cc3)C(c3ccco3)C2)cc1 (stereo not drawn),5.24

# Source: publication PMC4336329 (PLoS ONE, 2015)
